{"source": "PubChem BioAssay (NCI)", "key": {"[1]": {"experiment": "NCI Yeast Anticancer Drug Screen. Data for the rad52 strain (AID 147);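 note: 0% = growth of vehicle-treated control cultures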", "conditions": "S. cerevisiae rad52 mutant growth inhibition, hits give high values", "method_in_brief": "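DNA repair-defective yeast; compound exposure; growth scored against vehicle controls.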"}, "[2]": {"experiment": "NCI Yeast Anticancer Drug Screen. Data for the wt1 strain (AID 149);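 note: 0% = growth of vehicle-treated wt1 cultures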", "conditions": "S. cerevisiae wt1 strain (SPY 50644) growth inhibition, hits give high values", "method_in_brief": "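Measured: growth of wt1 yeast under compound versus vehicle treatment, reported as inhibition.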"}, "[3]": {"experiment": "NCI Yeast Anticancer Drug Screen. Data for the rad50 strain (AID 155);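 note: 0% = growth of vehicle-only cultures of the same strain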", "conditions": "S. cerevisiae rad50 strain growth inhibition, hits give high values", "method_in_brief": "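Growth of the mutant yeast was measured after compound exposure and referenced to vehicle-treated cultures.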"}, "[4]": {"experiment": "NCI Yeast Anticancer Drug Screen. Data for the mec2-1 strain (AID 157)", "conditions": "S. cerevisiae mec2-1 strain, hits give high values", "method_in_brief": "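Growth inhibition is read against vehicle-treated controls after compound exposure of the mec2-1 yeast strain, which is defective in DNA damage repair or cell cycle control.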"}, "[5]": {"experiment": "NCI Yeast Anticancer Drug Screen. Data for the rad14 strain (AID 159);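 note: 0% = growth of vehicle-treated control cultures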", "conditions": "S. cerevisiae rad14 strain growth inhibition, hits give high values", "method_in_brief": "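Here, inhibition of yeast growth was measured after compound exposure, using a strain with a genetic defect in DNA damage repair and vehicle-treated cultures as the reference.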"}, "[6]": {"experiment": "NCI Yeast Anticancer Drug Screen. Data for the CLN2oe strain (AID 163);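 note: 0% = growth of vehicle-only control cultures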", "conditions": "S. cerevisiae CLN2oe strain, hits give high values", "method_in_brief": "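Compound-treated yeast; growth vs vehicle ctrl = % inhibition. Genetically altered strain (cell-cycle control).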"}, "[7]": {"experiment": "NCI Yeast Anticancer Drug Screen. Data for the cln2 rad14 strain (AID 165);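 note: 0% = growth equal to vehicle treated cultures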", "conditions": "S. cerevisiae cln2 rad14 strain, hits give high values", "method_in_brief": "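Growth inhibition, relative to vehicle-treated controls, is the read-out. The test organism is a yeast strain with defined genetic alterations, cln2 rad14.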"}, "[8]": {"experiment": "NCI Yeast Anticancer Drug Screen. Data for the bub3 strain (AID 167)", "conditions": "S. cerevisiae bub3 mutant strain, hits give high values", "method_in_brief": "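Whole-cell yeast assay. The mutant strain was incubated with compounds, and growth inhibition was determined by comparison with vehicle-treated cells.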"}, "[9]": {"experiment": "NCI Yeast Anticancer Drug Screen. Data for the wt2 strain (AID 169);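 note: 0% = growth of vehicle-treated yeast cultures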", "conditions": "S. cerevisiae wt2 strain growth inhibition, hits give high values", "method_in_brief": "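Compound exposure of yeast; growth compared with vehicle controls; inhibition reported.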"}, "[10]": {"experiment": "NCI Yeast Anticancer Drug Screen. Data for the mlh1 strain (AID 171);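 note: 0% = growth of vehicle-treated control cultures of the same strain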", "conditions": "S. cerevisiae mlh1 strain growth inhibition, hits give high values", "method_in_brief": "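Compounds are applied to a genetically altered yeast strain, and its growth is compared with that of vehicle-treated cultures to give percent inhibition.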"}, "[11]": {"experiment": "NCI Yeast Anticancer Drug Screen. Data for the sgs1 strain (AID 173);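 note: 0% = growth of vehicle-only control cultures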", "conditions": "S. cerevisiae sgs1 mutant, hits give high values", "method_in_brief": "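Compounds applied to genetically altered yeast; growth compared with vehicle-treated cultures to give % inhibition.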"}, "[12]": {"experiment": "NCI Yeast Anticancer Drug Screen. Data for the mlh1 rad18 strain (AID 175)", "conditions": "S. cerevisiae mlh1 rad18 strain growth inhibition, hits give high values", "method_in_brief": "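Cells of a genetically altered yeast strain, deficient in DNA damage repair, were treated with compound. Their growth was then compared with that of vehicle-treated cultures to give inhibition.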"}, "[13]": {"experiment": "NCI Yeast Anticancer Drug Screen. Data for the rad18 strain (AID 177)", "conditions": "S. cerevisiae rad18 mutant growth inhibition, hits give high values", "method_in_brief": "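Compounds are applied to a repair-deficient yeast strain, and growth is compared with that of vehicle-treated cultures to give percent inhibition.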"}, "[14]": {"conditions": "at 5.0 µM (retest, dose inferred, filed as 0.5)"}, "[15]": {"conditions": "at 50.0 µM (retest, dose inferred, filed as 5.0)"}}, "note": "The panel holds about 79,000 compounds, 15% with a hit somewhere; the sample as a whole holds those more often. Unmarked numbers belong to inactive results. The source made the active and inactive calls. Cut-off read from the data, not from the text of the source: active = growth inhibition above about 70%; inactive = the rest.", "data": [{"smiles": "CC(C)c1[nH]nc(C(N)=O)c1N=NN(C)C", "values": [{"measurement": "growth inhibition", "setting": "[1]; at 1.2 µM", "result": 3, "unit": "%"}, {"measurement": "growth inhibition", "setting": "[1]; at 3.7 µM", "result": 4, "unit": "%"}, {"measurement": "growth inhibition", "setting": "[1]; at 11.0 µM", "result": 40, "unit": "%"}, {"measurement": "growth inhibition", "setting": "[1]; at 33.0 µM", "result": "87% (active)"}, {"measurement": "growth inhibition", "setting": "[1]; at 100.0 µM", "result": "95% (active)"}, {"measurement": "growth inhibition", "setting": "[2]; at 1.2 µM", "result": -5, "unit": "%"}, {"measurement": "growth inhibition", "setting": "[2]; at 3.7 µM", "result": -4, "unit": "%"}, {"measurement": "growth inhibition", "setting": "[2]; at 11.0 µM", "result": -8, "unit": "%"}, {"measurement": "growth inhibition", "setting": "[2]; at 33.0 µM", "result": -7, "unit": "%"}, {"measurement": "growth inhibition", "setting": "[2]; at 100.0 µM", "result": -1, "unit": "%"}, {"measurement": "growth inhibition", "setting": "[3]; at 1.2 µM", "result": -5, "unit": "%"}, {"measurement": "growth inhibition", "setting": "[3]; at 3.7 µM", "result": 3, "unit": "%"}, {"measurement": "growth inhibition", "setting": "[3]; [14]", "result": -90, "unit": "%"}, {"measurement": "growth inhibition", "setting": "[3]; at 11.0 µM", "result": 33, "unit": "%"}, {"measurement": "growth inhibition", "setting": "[3]; at 33.0 µM", "result": "81% (active)"}, {"measurement": "growth inhibition", "setting": "[3]; [15]", "result": "83% (active)"}, {"measurement": "growth inhibition", "setting": "[3]; at 50.0 µM", "result": "91.5% (active)"}, {"measurement": "growth inhibition", "setting": "[3]; at 100.0 µM", "result": "93% (active)"}, {"measurement": "growth inhibition", "setting": "[4]; at 1.2 µM", "result": 1, "unit": "%"}, {"measurement": "growth inhibition", "setting": "[4]; at 3.7 µM", "result": -1, "unit": "%"}, {"measurement": "growth inhibition", "setting": "[4]; [14]", "result": -46, "unit": "%"}, {"measurement": "growth inhibition", "setting": "[4]; at 11.0 µM", "result": -10, "unit": "%"}, {"measurement": "growth inhibition", "setting": "[4]; at 33.0 µM", "result": 4, "unit": "%"}, {"measurement": "growth inhibition", "setting": "[4]; [15]", "result": -16, "unit": "%"}, {"measurement": "growth inhibition", "setting": "[4]; at 50.0 µM", "result": 24.4, "unit": "%"}, {"measurement": "growth inhibition", "setting": "[4]; at 100.0 µM", "result": 61, "unit": "%"}, {"measurement": "growth inhibition", "setting": "[5]; at 1.2 µM", "result": -1, "unit": "%"}, {"measurement": "growth inhibition", "setting": "[5]; at 3.7 µM", "result": 1, "unit": "%"}, {"measurement": "growth inhibition", "setting": "[5]; at 11.0 µM", "result": 6, "unit": "%"}, {"measurement": "growth inhibition", "setting": "[5]; at 33.0 µM", "result": 12, "unit": "%"}, {"measurement": "growth inhibition", "setting": "[5]; at 100.0 µM", "result": 29, "unit": "%"}, {"measurement": "growth inhibition", "setting": "[6]; at 1.2 µM", "result": -3, "unit": "%"}, {"measurement": "growth inhibition", "setting": "[6]; at 3.7 µM", "result": -5, "unit": "%"}, {"measurement": "growth inhibition", "setting": "[6]; at 11.0 µM", "result": -2, "unit": "%"}, {"measurement": "growth inhibition", "setting": "[6]; at 33.0 µM", "result": -5, "unit": "%"}, {"measurement": "growth inhibition", "setting": "[6]; at 100.0 µM", "result": 6, "unit": "%"}, {"measurement": "growth inhibition", "setting": "[7]; [14]", "result": -55, "unit": "%"}, {"measurement": "growth inhibition", "setting": "[7]; [15]", "result": -43, "unit": "%"}, {"measurement": "growth inhibition", "setting": "[7]; at 50.0 µM", "result": 5.65, "unit": "%"}, {"measurement": "growth inhibition", "setting": "[8]; at 1.2 µM", "result": -17, "unit": "%"}, {"measurement": "growth inhibition", "setting": "[8]; at 3.7 µM", "result": -5, "unit": "%"}, {"measurement": "growth inhibition", "setting": "[8]; [14]", "result": -63, "unit": "%"}, {"measurement": "growth inhibition", "setting": "[8]; at 11.0 µM", "result": -5, "unit": "%"}, {"measurement": "growth inhibition", "setting": "[8]; at 33.0 µM", "result": -14, "unit": "%"}, {"measurement": "growth inhibition", "setting": "[8]; [15]", "result": -87, "unit": "%"}, {"measurement": "growth inhibition", "setting": "[8]; at 50.0 µM", "result": -4, "unit": "%"}, {"measurement": "growth inhibition", "setting": "[8]; at 100.0 µM", "result": -2, "unit": "%"}, {"measurement": "growth inhibition", "setting": "[9]; at 1.2 µM", "result": -2, "unit": "%"}, {"measurement": "growth inhibition", "setting": "[9]; at 3.7 µM", "result": -1, "unit": "%"}, {"measurement": "growth inhibition", "setting": "[9]; at 11.0 µM", "result": -2, "unit": "%"}, {"measurement": "growth inhibition", "setting": "[9]; at 33.0 µM", "result": -8, "unit": "%"}, {"measurement": "growth inhibition", "setting": "[9]; at 100.0 µM", "result": 4, "unit": "%"}, {"measurement": "growth inhibition", "setting": "[10]; at 1.2 µM", "result": 4, "unit": "%"}, {"measurement": "growth inhibition", "setting": "[10]; at 3.7 µM", "result": -8, "unit": "%"}, {"measurement": "growth inhibition", "setting": "[10]; at 11.0 µM", "result": -2, "unit": "%"}, {"measurement": "growth inhibition", "setting": "[10]; at 33.0 µM", "result": -3, "unit": "%"}, {"measurement": "growth inhibition", "setting": "[10]; at 100.0 µM", "result": 4, "unit": "%"}, {"measurement": "growth inhibition", "setting": "[11]; at 1.2 µM", "result": -2, "unit": "%"}, {"measurement": "growth inhibition", "setting": "[11]; at 3.7 µM", "result": -6, "unit": "%"}, {"measurement": "growth inhibition", "setting": "[11]; at 11.0 µM", "result": 12, "unit": "%"}, {"measurement": "growth inhibition", "setting": "[11]; at 33.0 µM", "result": 51, "unit": "%"}, {"measurement": "growth inhibition", "setting": "[11]; at 100.0 µM", "result": "84% (active)"}, {"measurement": "growth inhibition", "setting": "[12]; [14]", "result": -101, "unit": "%"}, {"measurement": "growth inhibition", "setting": "[12]; [15]", "result": 24, "unit": "%"}, {"measurement": "growth inhibition", "setting": "[12]; at 50.0 µM", "result": 58.1, "unit": "%"}, {"measurement": "growth inhibition", "setting": "[13]; at 1.2 µM", "result": 3, "unit": "%"}, {"measurement": "growth inhibition", "setting": "[13]; at 3.7 µM", "result": 12, "unit": "%"}, {"measurement": "growth inhibition", "setting": "[13]; at 11.0 µM", "result": 39, "unit": "%"}, {"measurement": "growth inhibition", "setting": "[13]; at 33.0 µM", "result": "80% (active)"}, {"measurement": "growth inhibition", "setting": "[13]; at 100.0 µM", "result": "94% (active)"}]}]}
